According to the supplement of paper PMC12819154, “High-throughput peptide-centric local stability assay extends protein–ligand identification to membrane proteins, tissues and bacteria” (Nature Structural & Molecular Biology, 2025):

compound: Nc1ncnc2c1ncn2[C@@H]1O[C@H](COP(=O)(O)OP(=O)(O)OP(=O)(O)O)[C@@H](O)[C@H]1O [adenosine 5'-triphosphate]; assay: log2 fold change of tryptic peptide abundance, ligand vs vehicle (limited proteolysis) (log2 ratio); higher = more trypsin-susceptible (destabilized); details: ligand concentration: 5 mM; sample: E. coli desalted lysate; replicate design: treated before aliquoting
Procedure: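 HT-PELSA: desalted E. coli K-12 BW25113 lysate (with 12 mM MgCl2) incubated with 5 mM ATP (pH 7) or water for 30 min at 25 C, then a 4 min trypsin pulse at 22 C. Peptides were quantified by DIA-MS (4 replicates). Value is the peptide log2 fold change (treated/control); negative = stabilized. Scale: negative = ligand-stabilized region.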
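Note: lysate desalted by size exclusion to strip endogenous ATP, peptide intensities built from DIA-NN precursor signals, and peptides missing any value discarded before comparison.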

Sequence of UniProt P00914 (P00914 whole entry): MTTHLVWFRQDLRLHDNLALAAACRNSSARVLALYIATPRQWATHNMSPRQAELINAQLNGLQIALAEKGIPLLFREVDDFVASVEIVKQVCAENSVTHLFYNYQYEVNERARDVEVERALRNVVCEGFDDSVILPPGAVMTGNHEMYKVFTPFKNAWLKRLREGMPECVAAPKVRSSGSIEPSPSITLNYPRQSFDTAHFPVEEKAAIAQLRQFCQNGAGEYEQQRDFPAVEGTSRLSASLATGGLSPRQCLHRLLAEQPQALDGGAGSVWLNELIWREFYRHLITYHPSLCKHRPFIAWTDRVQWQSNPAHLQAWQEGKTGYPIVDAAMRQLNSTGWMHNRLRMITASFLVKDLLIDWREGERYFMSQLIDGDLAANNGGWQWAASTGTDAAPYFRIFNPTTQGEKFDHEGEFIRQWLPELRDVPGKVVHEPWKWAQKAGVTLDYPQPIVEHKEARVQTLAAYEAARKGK
Sequence of UniProt P77754 (P77754 whole entry): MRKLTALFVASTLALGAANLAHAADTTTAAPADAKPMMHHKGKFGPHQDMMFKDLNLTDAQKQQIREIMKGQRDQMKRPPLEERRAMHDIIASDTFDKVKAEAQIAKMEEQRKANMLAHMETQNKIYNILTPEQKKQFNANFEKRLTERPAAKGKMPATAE
Sequence of UniProt P0ACU0 (P0ACU0 whole entry): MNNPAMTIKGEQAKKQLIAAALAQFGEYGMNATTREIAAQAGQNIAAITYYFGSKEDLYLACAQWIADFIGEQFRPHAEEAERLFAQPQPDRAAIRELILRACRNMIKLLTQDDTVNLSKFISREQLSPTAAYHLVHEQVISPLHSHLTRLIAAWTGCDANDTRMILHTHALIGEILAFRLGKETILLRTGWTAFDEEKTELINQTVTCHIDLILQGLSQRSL
Sequence of UniProt P03841 (P03841 whole entry): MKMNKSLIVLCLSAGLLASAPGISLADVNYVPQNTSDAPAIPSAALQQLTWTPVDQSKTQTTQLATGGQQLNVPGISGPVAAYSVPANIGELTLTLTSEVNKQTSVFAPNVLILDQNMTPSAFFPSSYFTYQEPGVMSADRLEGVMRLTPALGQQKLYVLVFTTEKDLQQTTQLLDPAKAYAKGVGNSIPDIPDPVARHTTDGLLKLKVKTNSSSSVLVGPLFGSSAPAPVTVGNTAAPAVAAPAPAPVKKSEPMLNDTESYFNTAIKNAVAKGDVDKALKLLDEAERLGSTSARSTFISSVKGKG
Sequence of UniProt P0ACN7 (P0ACN7 whole entry): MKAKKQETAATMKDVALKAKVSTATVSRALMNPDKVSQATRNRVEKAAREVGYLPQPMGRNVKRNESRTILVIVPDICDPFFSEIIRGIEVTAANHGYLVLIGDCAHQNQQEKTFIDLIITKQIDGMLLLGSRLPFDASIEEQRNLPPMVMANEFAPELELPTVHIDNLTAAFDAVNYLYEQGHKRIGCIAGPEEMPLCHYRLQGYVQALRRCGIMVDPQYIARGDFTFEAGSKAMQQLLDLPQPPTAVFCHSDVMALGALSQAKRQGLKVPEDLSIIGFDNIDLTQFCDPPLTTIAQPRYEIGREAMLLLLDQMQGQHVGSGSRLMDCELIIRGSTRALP
Sequence of UniProt P0A9U6 (P0A9U6 whole entry): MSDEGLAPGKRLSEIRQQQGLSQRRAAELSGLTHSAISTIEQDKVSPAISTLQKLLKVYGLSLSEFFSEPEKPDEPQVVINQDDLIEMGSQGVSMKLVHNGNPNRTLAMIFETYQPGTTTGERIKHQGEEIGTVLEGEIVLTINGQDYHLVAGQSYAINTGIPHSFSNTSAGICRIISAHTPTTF
Sequence of UniProt P25740 (P25740 whole entry): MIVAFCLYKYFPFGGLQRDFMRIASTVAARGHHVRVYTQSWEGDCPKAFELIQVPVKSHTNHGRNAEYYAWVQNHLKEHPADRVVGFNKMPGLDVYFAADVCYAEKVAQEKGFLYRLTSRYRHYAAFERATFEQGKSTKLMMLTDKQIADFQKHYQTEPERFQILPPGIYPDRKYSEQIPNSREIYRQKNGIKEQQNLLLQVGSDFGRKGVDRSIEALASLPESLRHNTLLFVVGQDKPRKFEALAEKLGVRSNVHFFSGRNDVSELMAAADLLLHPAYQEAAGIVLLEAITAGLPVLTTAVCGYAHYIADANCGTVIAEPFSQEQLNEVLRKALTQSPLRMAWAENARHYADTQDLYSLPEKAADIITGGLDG
Sequence of UniProt P76594 (P76594 whole entry): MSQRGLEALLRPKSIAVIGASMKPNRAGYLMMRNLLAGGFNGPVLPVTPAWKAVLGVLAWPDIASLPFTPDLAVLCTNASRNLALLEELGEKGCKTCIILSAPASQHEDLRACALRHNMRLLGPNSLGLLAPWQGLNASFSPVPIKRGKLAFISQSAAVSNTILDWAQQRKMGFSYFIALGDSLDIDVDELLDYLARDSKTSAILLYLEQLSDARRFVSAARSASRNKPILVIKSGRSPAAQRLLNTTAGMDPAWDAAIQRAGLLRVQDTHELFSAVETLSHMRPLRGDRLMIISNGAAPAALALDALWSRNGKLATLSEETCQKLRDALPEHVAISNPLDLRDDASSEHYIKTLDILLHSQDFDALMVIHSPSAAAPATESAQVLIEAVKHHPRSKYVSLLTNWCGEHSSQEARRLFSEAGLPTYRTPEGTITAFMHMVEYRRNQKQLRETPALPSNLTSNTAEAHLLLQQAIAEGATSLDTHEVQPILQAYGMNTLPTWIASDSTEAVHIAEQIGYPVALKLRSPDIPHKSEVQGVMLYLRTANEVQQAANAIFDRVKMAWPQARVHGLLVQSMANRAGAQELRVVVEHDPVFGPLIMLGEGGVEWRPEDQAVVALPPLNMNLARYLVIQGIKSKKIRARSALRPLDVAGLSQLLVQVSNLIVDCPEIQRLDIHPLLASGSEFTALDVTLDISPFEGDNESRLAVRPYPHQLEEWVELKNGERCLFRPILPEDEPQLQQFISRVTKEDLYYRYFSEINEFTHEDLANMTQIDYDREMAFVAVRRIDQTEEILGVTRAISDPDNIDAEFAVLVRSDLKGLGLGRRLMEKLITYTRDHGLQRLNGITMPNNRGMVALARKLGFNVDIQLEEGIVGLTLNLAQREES

| Target | log2 fold change |
| --- | --- |
| UniProt P03841 (peptide sequence: STFISSVKGKG, peptide start residue: 296) | 0.922 |
| UniProt P0ACN7 (peptide sequence: LMDCELIIR, peptide start residue: 326) | 1.5 |
| UniProt P00914 (peptide sequence: LSASLATGGLSPR, peptide start residue: 238) | -0.871 |
| UniProt P76594 (peptide sequence: SEVQGVMLYLR, peptide start residue: 533) | -2.33 |
| UniProt P25740 (peptide sequence: HYAAFER, peptide start residue: 123) | -0.355 |
| UniProt P0ACU0 (peptide sequence: LLTQDDTVNLSK, peptide start residue: 109) | 0.555 |
| UniProt P0A9U6 (peptide sequence: VSPAISTLQK, peptide start residue: 45) | 0.654 |
| UniProt P77754 (peptide sequence: DLNLTDAQK, peptide start residue: 54) | -0.35 |
